Data: PubChem BioAssay AID588778 (Southern Research Institute, 2011)
Out of some 10,000 compounds screened, fewer than 10 were called active. How the calls were made is not given here. A selection follows.

Assay: Vibrio cholerae motility inhibitors, OD read-out (AID 588778)
Settings: stronger effect = higher value
[1] = measured here: bacterial viability at 10 ug/mL

Compound	inhibition (concentration not given here)	inhibition [1] [%]
O=C(Nc1cnccn1)c1cccs1	20.3% (inactive)	10.6
CCOC(=O)N1CCN(C(=O)c2ccc(C#CC3(O)CCCCC3)cc2)CC1	-17.2% (inactive)	-5.67
CC(C)N=C(NS(=O)(=O)c1ccccc1)c1ccccc1	-3.11% (inactive)	-1.85
Cc1nc(NC(=O)c2c(F)c(F)c(F)c(F)c2F)ccc1I	13% (inactive)	0.675
COc1ccc2[nH]cc(CCNS(=O)(=O)Cc3ccccc3)c2c1	8.63% (inactive)	0.04
O=C(NC(=S)NCc1ccccc1)C1CC1	12.4% (inactive)	5.74
CC(NC(=O)c1ccco1)c1ccc(I)cc1 (stereo unspecified)	15.8% (inactive)	23.3
CSc1cccc(NC(=O)Cn2c(C)c(C=O)c3ccccc32)c1	20.7% (inactive)	5.17
CC(C)(C)OC(=O)NNC(=O)Nc1ccccc1C(F)(F)F	15.3% (inactive)	31.8
O=C(O)c1ccc(NC(=O)c2ccc(Cl)cc2)c(NC(=O)c2ccc(Cl)cc2)c1	-7.79% (inactive)	-2.21
N#Cc1cc2c(nc1SCC1(O)CCCc3ccccc31)CCCC2 (stereo unspecified)	8.28% (inactive)	-3.11
COc1ccc(-c2csc3ncnc(Oc4cccc5cccnc45)c23)cc1	-32.6% (inactive)	-9.37
COc1cccc2cc(C(=O)Nc3scc(-c4ccc(F)cc4)c3C(=O)OC(C)C)c(=O)oc12	-22.6% (inactive)	-8.21
O=[N+]([O-])c1cccc(CN2CCC(N3CCCC3)CC2)c1	-18.4% (inactive)	-10.2
NC(=O)C1(N2CCCCC2)CCN(C(=O)CSc2nc3ccccc3o2)CC1	4.33% (inactive)	-1.26
CCN(CC#CCCOC(C)=O)c1ccccc1	-9.42% (inactive)	-8.17
O=C(NC(=S)Nc1ccc(Cl)cc1C(F)(F)F)c1ccccc1I	-7.41% (inactive)	-8.11
COc1cc(C=O)ccc1OC(=O)c1nsc(Cl)c1Cl	2.31% (inactive)	2.66
O=C(NCCSc1ccc(Cl)cc1)Nc1ccccc1	52.1% (inactive)	14.4
Cc1ccc(F)c(NC(=O)CN2C(=O)CSc3ccccc32)c1	16.3% (inactive)	13.8
CCCCCOc1ccc(NC(=O)C(=O)NCCN2CCOCC2)cc1	-4.07% (inactive)	-7.64
COc1ccc(C(=O)N(Cc2ccc(C)o2)C2CCS(=O)(=O)C2)cc1Cl (stereo unspecified)	1.9% (inactive)	1.08

Compound	inhibition (concentration not given here)	inhibition [1] [%]
Cc1nnc(SCC(=O)Nc2ccc(Cl)cn2)s1	-2.25% (inactive)	-0.63
Cc1ccc(S(=O)(=O)Nc2ccc(C(=O)Nc3nccs3)cc2)cc1	4.81% (inactive)	-2.49
Cn1cnnc1SCC(=O)Nc1ccccn1	9.88% (inactive)	31.7
Clc1ccc(Cc2nc(-c3cccnc3)no2)cc1	5.04% (inactive)	0.075
CCOc1cc2c(cc1OCC)C(c1ccc(OC)c(OC)c1)N(c1ccc(C(=O)O)cc1)C(=O)C2 (stereo unspecified)	-8.01% (inactive)	-1.54
COc1ccc(Br)cc1CNCc1cccs1	84.4% (inactive)	24.4
C=CCn1c2ccccc2c2nnc(SCC(=O)Nc3cc(C)on3)nc21	-1.67% (inactive)	-8.05
CC1=C(C(=O)Nc2nc3ccccc3s2)C(c2ccc(F)cc2)C2=C(CCCC2=O)N1 (stereo unspecified)	-5.34% (inactive)	0.795
CC(C)(NO)C(=O)c1ccc(Cl)cc1	1.66% (inactive)	-5.03
CC12CCC(C(=O)NCc3ccccc3Cl)(CC1=O)C2(C)C (stereo unspecified)	7.42% (inactive)	-6.53
Cc1cc(NC(=O)COc2cc(C)c(Cl)c(C)c2)no1	3.92% (inactive)	-7.52
CCOc1ccc2ccccc2c1C(=O)NCc1cccs1	17.9% (inactive)	2.9
O=C(CC1(c2ccc(Cl)cc2)C(=O)c2ccccc2C1=O)N1CCCCC1	16% (inactive)	-0.9
Cc1occc1C(=O)Nc1cc(=O)n(C)c(=O)n1C	3.62% (inactive)	-1.31
Cc1c(C(=O)c2ccccc2)c(=O)n(C)c(=O)n1C	-8.62% (inactive)	1.24
COc1ccc(OC)c(NC(=O)Cn2c(C)ccc2C)c1	5.31% (inactive)	2.44
CC12CCC(C(=O)Nc3ccc(SC(F)F)cc3)(CC1=O)C2(C)C (stereo unspecified)	7.67% (inactive)	34.3
S=C(NCc1ccc(Cl)cc1)N1CCC2(CC1)OCCO2	-10.1% (inactive)	-3.96
OCCNC(=S)NC1CCCCC1	-10.2% (inactive)	-4.3
OCCNC/C=C/c1c(F)c(F)c(F)c(F)c1F	8.12% (inactive)	1.91
O=C(c1ccc(Sc2nnc(Cc3ccccc3)n2-c2ccccc2)c([N+](=O)[O-])c1)N1CCCC1	-6.85% (inactive)	7.99
COc1ccc(NC(=S)Nc2ccccc2OC(F)F)cc1OC	-38% (inactive)	-5

Compound	inhibition (concentration not given here)	inhibition [1] [%]
Cc1ccc(OCc2nnc(SCC(=O)N3CCc4ccccc43)n2N)cc1C	-18.2% (inactive)	-12.3
C=C1C2(C(=O)Nc3nc4ccc(Br)cc4s3)CCC(C2)C1(C)C (stereo unspecified)	-2.38% (inactive)	-1.19
Cc1cc(Cl)c(OCCOCCn2cnc3ccccc3c2=O)c(Br)c1	4.18% (inactive)	-5.62
Cc1c(N2C(=O)C3C4C=CC(C5CC45)C3C2=O)c(=O)n(-c2ccccc2)n1C (stereo unspecified)	-7.28% (inactive)	-4.46
COc1ccc(NC(=S)N2CCCC2C(=O)N2CCCC2)cc1 (stereo unspecified)	41.3% (inactive)	7.73
CN(C)C(=O)c1ccccc1C(=O)N(C)C	-3.26% (inactive)	34.3
C[C@@H](NC(=O)C1CCN(Cc2cccc(Cl)c2)CC1)c1ccccc1	19.5% (inactive)	5.13
Cc1cccc(C(=O)Nc2ccc(I)cc2C(=O)N2CCCC2)c1	-0.8% (inactive)	-1.35
C=CCn1c(SCC(=O)Nc2c(C)cc(I)cc2C)nnc1-c1ccco1	5% (inactive)	-2.52
COc1cccc(-c2cc(C(F)(F)F)n3ncc(C(=O)OC(C)C)c3n2)c1	14.1% (inactive)	15.9
Cc1cc(Br)c(NC(=O)CSc2ccc(Cl)cc2)cc1C	-1.15% (inactive)	5.67
COc1ccc(N(C)NC(=O)Cc2ccccc2)cc1	16.7% (inactive)	4.27
O=C(CC(NCc1ccccn1)C(=O)O)Nc1ccc(Cl)cc1 (stereo unspecified)	4.17% (inactive)	-9.2
COCc1cc(CN2CCCCC2)c(O)c2ncccc12	34% (inactive)	5.26
COc1cc(C(=O)Nc2nnc(-c3sccc3C)s2)cc(OC)c1OC	-3.78% (inactive)	-6.72
OCC(CO)(CO)NCC(O)CN1c2ccccc2Sc2ccccc21 (stereo unspecified)	3.65% (inactive)	-1.83
c1cncc(Nc2nc(-c3cccs3)cs2)c1	13.2% (inactive)	-2.87
COc1ccc(Cl)cc1NC(=S)Nc1cccc(C)n1	-27.1% (inactive)	-16.2
COc1ccc(C(=O)Nc2ncccc2O)cc1	10.3% (inactive)	2.51
S=C(NCc1ccco1)NNC(=S)Nc1ccc(Cl)cc1	13.3% (inactive)	5.16
CCCC(=O)c1ccc(N2CCN(C(=O)c3ccccc3Br)CC2)c(F)c1	1.55% (inactive)	4.06
COC(=O)C1=CN(c2ccc(F)c(F)c2)C=C(C(=O)OC)C1c1cc(OC)ccc1OC	-1.54% (inactive)	-3.16

Compound	inhibition (concentration not given here)	inhibition [1] [%]
Cc1sc(NCc2cc(Cl)ccc2O)nc1-c1ccc(F)cc1	14% (inactive)	-2.93
O=C(Oc1ccc(Cl)cc1Br)c1ccc(F)cc1	-4.46% (inactive)	-5.02
COc1c(S(=O)(=O)N2CCCN(S(=O)(=O)c3ccc(Cl)c(Cl)c3OC)CC2)ccc(Cl)c1Cl	8.96% (inactive)	22.4
COc1cc(NC(=O)CS)cc(OC)c1	-28.8% (inactive)	-11
CC(CCc1ccccc1)NC(=O)c1cccnc1 (stereo unspecified)	14.2% (inactive)	-1.57
CCOc1ccc(-n2nc3ccc(NC(=S)NC(=O)CC)cc3n2)cc1	-22.2% (inactive)	-6.24
CC1(C)CC(=O)C2=C(C1)NC(Nc1nc3ccccc3s1)=NC21C(=O)Nc2ccccc21 (stereo unspecified)	5.23% (inactive)	-0.54
O=C(CCC(=O)Nc1ccccc1Cl)NNC(=S)NCc1ccco1	7.34% (inactive)	30.6
O=C(CCCOc1ccc(Cl)cc1Cl)N1CCN(Cc2ccc3c(c2)OCO3)CC1	15.4% (inactive)	5.35
CCc1[nH]nc2c1C1(CN3CCC1CC3)C(C#N)=C(N)O2 (stereo unspecified)	-3.07% (inactive)	-0.3
CCN1C(=O)Cc2cc(S(N)(=O)=O)ccc21	13.3% (inactive)	0.76
O=C(NCCc1ccccc1)c1ccc(CNS(=O)(=O)c2cccc(Cl)c2)cc1	-4.41% (inactive)	-10.6
Cc1ccc(NC(NC=O)C(Cl)(Cl)Cl)c(C)c1 (stereo unspecified)	1.46% (inactive)	2.8
CCc1cc(C(=O)OC)c(NC(=O)c2cc(Br)cs2)s1	6.03% (inactive)	1.94
Cc1cccc(C)c1N1CCN(C(=O)N2CCCCC2)CC1	8.63% (inactive)	-4.82
COc1ccc(-c2csc3ncnc(SCc4c(C)noc4C)c23)cc1	24.7% (inactive)	4.67
Cc1cc2ccccc2n2c(SCC(=O)c3ccc4c(c3)OCCO4)nnc12	0.44% (inactive)	-5.11
O=C(c1cccs1)N1C(=O)c2cccc3c(S(=O)(=O)N4CCCC4)ccc1c23	11.6% (inactive)	-0.47
CCSc1nnc(NC(=O)c2csc3ccccc23)s1	-5.35% (inactive)	-4.62
COc1cc(SC)ccc1C(=O)Nc1cccc(C(F)(F)F)c1	0.295% (inactive)	-4.94
CCOC(=O)c1nnc2ccnn2c1N	-20.5% (inactive)	-4.37
Cc1csc(NC(=O)CSc2nc3c(c(C(F)(F)F)c2C#N)CCC3)n1	4.09% (inactive)	1.86
